Source: PubChem (National Center for Advancing Translational Sciences (NCATS))
Most compounds without a hit are left out; they make up all but 3.8% or so of the library.
HT1080 IDH1KD tx = kills HT-1080 cells with IDH1 knockdown; HT-1080 IDH1 knockdown viability, ATP luminescence, 48 h; Potency, µM (series often up to 46.1 µM), inactives show at the top dose activity, negative = toxicity, actives largely listed as cytotoxic; actives 2% (n = 360,000);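 note: 0% = DMSO wells and -100% = cell-free medium wells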
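After a 2 h attachment period, IDH1KD HT-1080 cells took pin-transferred compound for 48 h at 37 °C; ATP-based luminescence after 10 min room-temperature reagent incubation reported viability.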
ATXN viability = cell viability loss in ATXN counter-screen | S2 cells (HEK-293 line with an ATXN2-luciferase reporter) viability, CellTiter-Fluor protease fluorescence, 24 h | Potency, µM (series often up to 56.7 µM), actives largely listed as cytotoxic | actives 0.49% (n = 400,000); note: nearly all actives have a fitted effect of over 40% in size
HepG2 tox = counter-screen for TGF-b inhibitors: cytotoxicity in HepG2 cells | HepG2 CAGA-GFP viability, ATP luminescence, 18 h | AID 588856 | Potency, µM (titrated, usually from 46.1 µM), for inactives: at the top dose activity change, negative = cytotoxicity, actives largely listed as cytotoxic | actives 0.76% (n = 410,000)
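HepG2 CAGA-GFP cells (1000/well, DMEM with 1% FBS) received compound, then TGF-beta at 500 pg/mL final, and were incubated 18 hours at 37 degrees C. Viability was read by CellTiter-Glo luminescence. Media-only wells were set as complete cell-killing and DMSO as no toxicity.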
HT1080NT lethal = kills 2HG-producing HT-1080-NT fibrosarcoma cells | HT-1080-NT fibrosarcoma viability, CellTiter-Glo ATP luminescence, 48 h | Potency, µM (doses to about 46.1 µM), for the others: at the top dose activity, negative = less viability, most hits filed as cytotoxic | actives 1.6% (n = 360,000) | AID 686970;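 note: NT is the 2HG producing partner of a matched IDH1 knockdown line; 0% = DMSO-treated cells and -100% = media-only wells without cells; nearly all actives have a fitted effect of over 55% in size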
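Fibrosarcoma NT cells, 750 per well in 5% FBS RPMI, were exposed to compound for 48 hours. Viability: CellTiter-Glo luminescence.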
ATXN2 expr inh = reduces ATXN2 reporter expression in HEK-293 cells; Potency, µM (titrated, usually from 57 µM), inactives show top-dose activity change, negative = inhibition, usual class: inhibitors; HEK-293 ATXN2-luciferase reporter, luminescence, 24 h; actives 0.72% (n = 360,000); AID 1745845; note: % is set by controls: 0 for no effect and ±100 for the full control effect; nearly all actives have a fitted effect of over 55% in size
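qHTS (up to 57 uM final) was run with 24 h compound exposure of reporter cells at 37 °C. Each well was multiplexed: SteadyGlo luminescence measured ATXN2-luciferase expression after a fluorogenic Gly-Phe-AFC viability readout (25 uM final).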
TGFb SMAD3 inh = blocks TGF-b signaling | Potency, µM (doses to about 46.1 µM), inactives show at the highest dose activity, negative = inhibition, most hits filed as inhibitors | AID 588855 | HepG2 CAGA-GFP TGF-b/SMAD3 reporter, GFP fluorescence, 18 h; TGF-beta stimulated, 500 pg/mL final | actives 1.2% (n = 410,000); note: % is set by controls: 0 for no effect and ±100 for the full control effect; nearly all actives have a fitted effect of over 65% in size
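TGF-beta reporter screen: HEPG2 CAGA-GFP, 1% FBS, 500 pg/mL TGF-beta final, 18 h; per-cell GFP summed per well; curves fitted and categorized by class.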
Numbers without * were called inactive; i = inactive; ? = inconclusive; . = not tested or not shown; [ ] = remark or other dose. Calls come from the whole dose curve; as a rule, active = well fitted curve in the direction sought with a large enough effect; inconclusive = small, poorly fitted or top-dose-only effect, or another doubt; inactive = no such curve, though single readings can be large; an effect the other way counts as inactive or inconclusive. Potency is the fitted concentration of half-maximal effect.

SMILES | HT1080 IDH1KD tx | ATXN viability | HepG2 tox | HT1080NT lethal | ATXN2 expr inh | TGFb SMAD3 inh
CS(=O)(=O)c1ccc(C(=O)C2C(=O)CCCC2=O)c([N+](=O)[O-])c1 | . | i | . | . | 0.9%[116 µM] | .
Nc1ccccc1 | . | i | . | . | 12.9% | .
CN1CCN(c2ccc([N+](=O)[O-])c(N/N=C3\CN4CCC3CC4)c2)CC1 | -13.0% | 10µM* | -22.3% | -9.7% | -7.2% | 8.0%
Oc1ccccc1-[n+]1c(-c2ccccc2)cc(-c2ccccc2)cc1-c1ccccc1 | ? | ? | -39.6% | 14.6µM* | ? | ?
C=C1[C@@H](C)[C@H]2[C@H](Cc3ccccc3)NC(=O)[C@]23OC(=O)/C=C/[C@H](O)CCC[C@@H](C)C/C=C/[C@H]3[C@@H]1O | 0.731µM* | i | -36.3% | 1.3µM* | -9.8% | ?
COC1CC2C=C(C)C=CC=CC(=O)NC(c3ccccc3)CC=CCCC(O)CC(=O)C2=C1O (centres undefined) | 1.64µM* | 14.1µM* | -110.0% | 1.84µM* | 2.82µM* | ?
COc1ccc(CC(=O)N2C[C@H]3C[C@@H](C2)c2cccc(=O)n2C3)cc1 | 0.1% | i | 4.6% | 11.7% | 4.1% | 13.7%
CCc1c(C(=O)C(N)=O)c2c(OCC(=O)O)cccc2n1Cc1ccccc1 | . | . | . | . | -2.1% | .
CCC(Oc1ccccc1OC)C(=O)Nc1ccc2c(c1)OCCO2 (centres undefined) | 10.6% | ? | 6.4% | 4.0% | -17.0% | -1.0%
Cc1ccc(CN2C(=O)c3ccccc3Sc3ccc(C(=O)N4CCC5(CC4)OCCO5)cc32)cc1 | . | . | -37.0% | . | . | ?
O=C1C(=O)c2cccc3cccc1c23 | 5.9% | ? | 6.6% | 0.2% | ? | ?
CC[C@@H](C(=O)[C@@H](C)[C@@H](O)[C@H](C)[C@@H]1O[C@@H]([C@@H](CC)C(=O)O)CC[C@@H]1C)[C@H]1O[C@]2(C=C[C@@H](O)[C@]3(CC[C@@](C)([C@H]4CC[C@](O)(CC)[C@H](C)O4)O3)O2)[C@H](C)C[C@@H]1C | 2.91µM* | 5.62µM* | -20.1% | 0.517µM* | 4.47µM* | ?
Cc1cc2ccccc2n1-c1ccc(C(=O)N2CCC(C(=O)NCc3ccc(Cl)cc3)CC2)s1 | . | . | -26.8% | . | . | ?
NC(Cc1ccc(N(CCCl)CCCl)cc1)C(=O)O (centres undefined) | -21.5% | . | . | ? | . | .
Nc1ccc(C2(c3ccc(N)cc3)c3ccccc3-c3ccccc32)cc1 | 16.4µM* | i | -0.6% | ? | . | ?
CCOC(=O)C1(c2ccccc2)CCN(CCC(=O)Nc2cccc(Br)c2)CC1 | 23.1µM* | ? | -166.5% | 18.4µM* | ? | ?
[O-]c1ccccc1-[n+]1c(-c2ccccc2)cc(-c2ccccc2)cc1-c1ccccc1 | ? | ? | -19.4% | . | ? | ?
CCN(CC)c1ccc(C=C2C(=O)NC(=S)NC2=O)cc1 | ? | ? | 15.8µM* | ? | . | 17.8µM*
CCOC(=O)Cn1cc(C=C2C(=O)N(C)C(=O)N(C)C2=O)c2ccccc21 | 6.2% | i | -41.7% | 7.4% | -0.1% | 7.08µM*
CC(=O)C1=C(O)C2(C)c3c(O)c(C)c(O)c(C(C)=O)c3OC2CC1=O (centres undefined) | -29.7% | i | -50.6% | ? | . | ?
CCCC[C@@H](C)C[C@@H](C)C(=O)N(C)[C@@H](CC(C)C)C(=O)N[C@H](C(=O)N(C)[C@H](C(=O)N1C[C@@H](O)C[C@H]1C(=O)N1C(=O)C=C[C@@H]1C)C(C)C)C(C)OC(C)=O (some centres undefined) | 0.116µM* | . | -112.8% | 0.0291µM* | ? | ?
Cc1ccc(-c2cc(-c3ccc(C)cc3)[n+](-c3ccc(C(=O)O)cc3)c(-c3ccc(C)cc3)c2)cc1 | -8.9% | i | -13.1% | ? | -0.5% | 8.8%
CC(C)n1c(/C=C/[C@H](O)C[C@H](O)CC(=O)O)c(-c2ccc(F)cc2)c2ccccc21 | 9.2µM* | i | -4.6% | 8.2µM* | . | 35.4%
COc1ccc(S(=O)(=O)Nc2cc([N+](=O)[O-])ccc2OC)cc1 | 16.4µM* | ? | 3.4% | 13µM* | -30.8% | -24.7%
CN(Cc1ccccc1)C(=O)c1ccc(NC(=O)C2CCN(C(=O)OC(C)(C)C)CC2)cc1 | -22.2% | ? | 1.7% | -18.5% | 25.1µM* | -9.0%
SMILES | HT1080 IDH1KD tx | ATXN viability | HepG2 tox | HT1080NT lethal | ATXN2 expr inh | TGFb SMAD3 inh
O=C(Nc1ccc(Cl)c(Cl)c1)c1ccco1 | -21.5% | ? | -0.6% | -5.0% | 52.9% | -21.7%
CC(=O)C1CCOC1=O (centres undefined) | . | i | . | . | 4.5% | .
CCc1ccc(-c2cc(C(F)(F)F)n3nc(C(=O)Nc4c(C)nn(Cc5ccc(F)cc5)c4C)cc3n2)s1 | ? | . | 0.7% | 6.2% | -11.1% | ?
COc1cccc(C(c2nnnn2C2CCCCC2)N2CCC3(CC2)C(=O)NCN3c2ccccc2)c1OC (centres undefined) | ? | ? | -3.3% | ? | ? | 22.4µM*
COc1ccc(CCNC(=O)c2ccc3c(c2)CCN3S(=O)(=O)c2ccc(C)cc2)cc1OC | . | ? | -17.6% | . | -12.1% | -17.7%
COC1/C=C/C=C(\C)Cc2cc(O)c(Cl)c(c2)N(C)C(=O)CC(OC(=O)C(C)C)C2(C)OC2C(C)C2CC1(O)NC(=O)O2 (centres undefined) | ? | ? | -5.4% | 0.0092µM* | ? | ?
O=c1oc2ccccc2c(O)c1C(CC(O)c1ccc(-c2ccc(Br)cc2)cc1)c1ccccc1 (centres undefined) | . | i | . | . | 8.9% | .
C[C@@H]1CN([C@H](C)CO)C(=O)CCCn2cc(nn2)CO[C@H]1CN(C)C(=O)Oc1cccc2ccccc12 | 11.6% | i | 10µM* | 6.2% | -1.9% | ?
CO[C@H]1CCC(O[C@H]2C[C@H]([C@]3(C)CC[C@]4(C[C@H](O)[C@@H](C)[C@@H]([C@@H](C)C=C(C)C(=O)[C@H](C)C[C@H](C)C(=O)O)O4)O3)O[C@]3(O[C@@H]([C@H]4O[C@@](O)(CO)[C@H](C)C[C@H]4C)C[C@H]3C)[C@H]2C)O[C@H]1C (some centres undefined) | . | . | . | . | 3.06µM* | .
CSCCC(c1nnnn1-c1c(C)cccc1C)N1CCC2(CC1)C(=O)NCN2c1ccccc1 (centres undefined) | ? | ? | -42.9% | ? | ? | 11.2µM*
COc1ccc2c3c1O[C@H]1[C@@H](O)C=C[C@H]4[C@@H](C2)NCC[C@@]341 | . | i | . | . | . | .
CC(C)(C)c1ccc(/C=C2\Oc3cc(OC(=O)N4CCOCC4)ccc3C2=O)cc1 | 18.4µM* | ? | -23.0% | 20.6µM* | -26.9% | ?
CN(C)CC(C(=O)Cc1ccccc1)c1ccccc1 (centres undefined) | 8.2µM* | . | -101.9% | 16.4µM* | ? | ?
Cc1ccc(S(=O)(=O)N(CC(=O)NCCSc2ccc(Cl)cc2)c2ccccc2C)cc1 | . | ? | -10.7% | . | -21.6% | ?
c1ccc(Nc2ccc(Nc3ccccc3)cc2)cc1 | -14.4% | i | -14.7% | -25.5% | -7.1% | 0.9%
C#C[C@]1(O)C=C[C@@H]2[C@@H]3CCC4=CC(=O)CC[C@@H]4[C@H]3CC[C@@]21CC | . | . | . | . | 9.5% | .
CCNC(=O)CCSc1nc2cc(Cl)ccc2o1 | 15.7% | i | 2.7% | 17.3% | 1.3% | ?
